Measured values from PubChem BioAssay.

target: Luciferin 4-monooxygenase (Photinus pyralis) (UniProt P08659); assay: firefly luciferase enzyme inhibitors, primary screen, biochemical, luminescence, purified enzyme, 2006 set (AID 1141); conditions: SteadyGlo luminescence, 30 min, higher = more signal, called active from +8 up or from −8 down;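 also: cell-free assay with purified firefly luciferase at 100 ng per well in PBS; test concentration not given here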
Sequence (P08659 whole entry, looked up): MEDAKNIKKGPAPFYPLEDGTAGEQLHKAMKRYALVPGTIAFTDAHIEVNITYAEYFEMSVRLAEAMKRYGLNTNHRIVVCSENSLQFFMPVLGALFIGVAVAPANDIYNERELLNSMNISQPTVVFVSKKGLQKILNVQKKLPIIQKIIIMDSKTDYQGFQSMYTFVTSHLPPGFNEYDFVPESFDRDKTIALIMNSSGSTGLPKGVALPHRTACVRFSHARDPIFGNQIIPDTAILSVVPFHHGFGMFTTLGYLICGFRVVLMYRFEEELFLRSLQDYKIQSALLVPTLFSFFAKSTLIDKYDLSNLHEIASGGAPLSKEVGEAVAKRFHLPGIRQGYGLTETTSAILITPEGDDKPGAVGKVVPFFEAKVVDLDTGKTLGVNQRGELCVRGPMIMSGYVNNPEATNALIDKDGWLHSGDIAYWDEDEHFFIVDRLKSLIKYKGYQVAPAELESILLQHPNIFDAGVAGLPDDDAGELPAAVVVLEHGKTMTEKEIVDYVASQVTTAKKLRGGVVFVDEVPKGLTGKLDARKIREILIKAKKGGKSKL

z-score, inactive:
CCCC[C@@H](O)C1=C(C)Cn2c(=O)n(-c3ccccc3)c(=O)n2[C@H]1CO -1.32, CCOC(=O)C[C@H]1[C@H](OC(=O)c2cc3ccccc3oc2=O)[C@@H](NC(=O)Cc2ccc(OC)cc2)c2cc(OCCCO)ccc2N1C(=O)Cc1ccc(OC)cc1 0.827, COC(=O)C1=CC(CCCO)=CC(c2ccc(CN3CCCC3)cc2)N(C)C=C1C(=O)OC (stereo not given) -0.208, CCOC(=O)C[C@H]1[C@H](OC(=O)c2ccc(-c3ccccc3)cc2)[C@@H](NC(=O)c2ccc(-c3ccccc3)cc2)c2cc(OCCCO)ccc2N1C(=O)c1ccccc1 -0.339, COc1ccc(C(=O)Nc2cccc(CN3C(=O)[C@]4(O[C@H](CC(=O)N(CCO)Cc5ccccc5)[C@@H]([Si](C)(C)c5ccc(OC)cc5)[C@@H]4C)c4ccccc43)c2)cc1 -0.881, O=C(N1CCOCC1)[C@]1(CCS(=O)(=O)c2ccccc2)N=C(c2ccc(OCCCO)cc2)O[C@@H]1c1ccccc1 -1.55, CC(C)c1ccc(NN2C(C(O)c3ccccc3)C=CC3C(=O)N(c4ccccc4)C(=O)C32)cc1 (stereo not given) -2.04, COc1ccc([Si](C)(C)[C@H]2[C@H](CC(=O)N3CCC[C@H]3CO)O[C@@]3(C(=O)N(C)c4c(Br)cc(C)cc43)[C@@H]2C)cc1 0.395, COCCCNC(=O)[C@]1(Cc2ccccc2N=[N+]=[N-])N=C(c2ccc(OCCCO)cc2)O[C@@H]1c1ccccc1 -1.9, [N-]=[N+]=NCc1ccccc1[C@H]1OC(c2ccc(OCCCO)cc2)=N[C@@]1(Cc1ccccc1N=[N+]=[N-])C(N)=O -3.23, C=CC[C@]1(C(=O)NCC(O)CO)N=C(c2ccc(OCCCO)cc2)O[C@H]1c1ccccc1CN=[N+]=[N-] (stereo not given in full) -0.154, C[C@]1(C(=O)NC2CC2)c2ccccc2C(=O)N(Cc2cc(F)cc(C(F)(F)F)c2)[C@H]1c1ccc(CO)cc1 0.851, CC(C)N1CC=CC23O[C@@H]4/C=C\CCCOC(=O)C4[C@H]2C(=O)N(C(C)CO)[C@@H]3C1=O (stereo not given in full) 0.281, CCOC(=O)C[C@H]1[C@H](OC(=O)c2ccccc2-c2ccccc2)[C@@H](NC(=O)CC(C)C)c2cc(OCCCO)ccc2N1C(=O)c1ccccc1 0.914, CN(C)CCCCNC(=O)[C@H]1C[C@H]2C(=O)N[C@@H](CCCCN(C)C)C(=O)N2[C@H]1c1ccc(O)cc1 0.47, CC(CO)N1C(=O)[C@@H]2[C@H]3C(=O)OCC=C[C@H]3OC23C=CCN(c2ccc4ccccc4c2)C(=O)[C@@H]13 (stereo not given in full) -0.0768, CC(C)N1C(=O)[C@@]2(Cc3ccccc31)c1ccccc1C(=O)N(Cc1ccccc1)[C@H]2c1ccc(CO)cc1 -0.52, CCOC(=O)C1=CC[C@@H](c2ccccc2)N(S(=O)(=O)c2ccc(C)cc2)[C@@H]1C#N -0.323, COc1ccc([Si](C)(C)[C@@H]2[C@@H](CC(=O)N(CCO)Cc3ccccc3)O[C@]3(C(=O)N(Cc4cccc(I)c4)c4ccccc43)[C@H]2C)cc1 -0.216, CO[C@H]1O[C@H](CO)[C@@H](OC(=O)CCc2ccccc2)[C@@H]2OC(=O)[C@@H](Cc3ccc4ccccc4c3)C/C=C/C[C@H](Cc3ccc4ccccc4c3)C(=O)O[C@@H]12 -0.958, O=C1O[C@H](c2ccccc2)[C@H](c2ccccc2)N2[C@H]1[C@@H](C(=O)O)[C@]1(C(=O)Nc3ccccc31)[C@H]2c1ccc(OCCO)cc1 -1.01, O=C1c2ccccc2[C@@]2(Cc3ccccc3N(CC(F)(F)F)C2=O)[C@H](c2ccc(CO)cc2)N1Cc1ccccc1 0.746, COCCCNC(=O)[C@@]1(Cc2ccccc2I)c2ccccc2C(=O)N(C2CCCCC2)[C@H]1c1ccc(CO)cc1 0.948, COCCOC(=O)N1C(=O)[C@@]2(c3cc(C#CC4(O)CCCCCC4)ccc31)[C@H](C(N)=O)[C@H]1C(=O)O[C@H](c3ccccc3)[C@H](c3ccccc3)N1[C@@H]2c1ccc(OCCO)cc1 -1.03, CCCNC(=O)[C@@]1(Sc2ccc(C)cc2)CC(=O)N(Cc2cc(C(F)(F)F)cc(C(F)(F)F)c2)[C@@H]1c1ccc(CO)cc1 -0.297
